Assay results: PubChem BioAssay AID1347071 (National Center for Advancing Translational Sciences (NCATS), 2019)
In all, about 410,000 compounds went through this assay and about 260 (0.063%) were called active. Inconclusive results (about 2%) are left out. Many of the other results were omitted from the sample, so actives are more common in it than they were. Unmarked numbers belong to inactive results. Calls follow the shape of the dose curve; as a rule, active = well fitted activation curve with a large enough effect; inconclusive = small, poorly fitted or top-dose-only effect; inactive = no such curve, though single readings can be large or run the other way.

Assay: qHTS for compounds that reverse cellular toxicity of Amyloid beta (A-beta) peptide in yeast: Primary Screen; also: nearly all actives have a fitted effect of over 55% in size
Conditions: yeast expressing A-beta42, growth rescue, OD600, 48 h; series mostly up to 46.1 µM; growth rescue: at the top concentration
Source text: The A-beta peptide is produced by the processing of the amyloid precursor protein (APP) by two proteases, beta and gamma secretases. […] A-beta42 is regarded as the most amyloidogenic form due to its hydrophobicity; however, precisely how A-beta42 induces neurotoxicity is unclear. To understand further this biology and its potential therapeutic implications for human neurodegenerative disease, a quantitative high-throughput screen for compounds that reverse the cellular toxicity of the A-beta peptide was developed. A yeast based screen was used because it recapitulates the salient feature of protein mis-folding disorder accurately. This cell-based phenotypic screen provides a significant, unbiased advantage by letting the compounds and models inform us which proteins or pathways are most relevant. The ideal chemical candidates would therefore have activity in both our primary yeast and secondary neuronal toxicity assays, as well as in mouse models. They will be valuable tools for dissecting diverse protein homeostasis pathologies and could potentially become the focus for future pre-clinical development. For this luminescence assay, inhibition of A-beta rescues the toxic effect in the yeast cell, resulting in increase of signals and the desired phenotype of "Activator". This screen is run against the Molecular Libraries Small Molecule Repository (MLSMR) and the NCGC Sytravon Library Collection.
NIH Chemical Genomics Center [NCGC]
NIH Molecular Libraries Probe Centers Network [MLPCN]
Assay Submitter (PI): Susan Lindquist, Whitehead Institute, Massachusetts Institute of Technology
[1] Vassar R,et al (1999). Beta-secretase cleavage of Alzheimer's amyloid precursor protein by the transmembrane aspartic protease BACE. Science. 286: 735-741.
[2] Yan R, et al (1999). Membrane-anchored aspartyl protease with Alzheimer's disease beta-secretase activity. Nature. 402: 533-536.
Two and a half microliter / well of yeast growth medium were dispensed in a 1536 assay plate. Compounds were pinned using the Kalypsys robotic system followed by addition of 2.5 uL / well yeast solution. The assay plates were incubated at 30 C. After 48 hr, the absorbance signal at 600 nm was obtained using the PerkinElmer ViewLux plate reader to assess yeast growth. The data was normalized to the positive control of an equimolar mixture of ferric chloride (FeCl3) and clioquinol and to the negative control DMSO.
Potency is read from the fitted curve at half-maximal effect.

Row | SMILES | growth rescue [%] | Potency
1 | COc1cc(OC)c(NC(=O)N2CC3CCCN3c3ccccc32)cc1Cl (stereo not given) | -9.37 | –
2 | CCOC(=O)c1cc(NC(=O)c2ccc(F)cc2)c(=O)n2c1oc1ccccc12 | -10.2 | –
3 | COc1ccc(Cn2ccn(CC(=O)Nc3cc(C)ccc3C)c(=O)c2=O)cc1 | 2.18 | –
4 | COc1ccc(C2=NC(c3ccncc3)=Nc3ccc(Br)cc3N2)cc1 | -13.2 | –
5 | COc1cccc(C(=O)NC2(C(F)(F)F)C(=O)Nc3c2c(=O)[nH]c(=O)n3-c2ccc(C)cc2)c1 (stereo not given) | -11.2 | –
6 | CCCn1c(=S)[nH]c2ccc(C(F)(F)F)cc21 | 31.8 | –
7 | COc1ccc(N2CCN(C(=O)CSCc3nc(-c4ccccc4Cl)oc3C)CC2)cc1 | -16.8 | –
8 | Cc1cc2nn(-c3ccc(Cl)cc3)nc2cc1NC(=O)C(C)C | -14.3 | –
9 | CC(C)S(=O)(=O)c1oc(-c2ccc(F)cc2)nc1S(=O)(=O)c1ccc(F)cc1 | -8.6 | –
10 | Cc1cccc(N(C)C(=O)CS(=O)(=O)c2cccc3nsnc23)c1 | -5.59 | –
11 | COc1cc(CNCCSc2nnnn2C)ccc1OCc1ccc(Cl)cc1Cl | -20.7 | –
12 | COc1ccc(CCNC(=O)Cn2c(=O)n(-c3ccccc3)c(=O)c3c(C)c(C)sc32)cc1OC | -4.29 | –
13 | COc1ccc(CCNC(=O)c2cc3cccc4c3n2CC(C)S4)c(OC)c1OC (stereo not given) | -11.1 | –
14 | Cc1ccc(CN(Cc2cccnc2)C(=S)Nc2cccc(Cl)c2C)cc1 | – | 11.2 µM (active)
15 | COc1ccc(C2C(=O)N(C3CCCCC3)CC(=O)N2Cc2ccccc2Cl)cc1OC (stereo not given) | -19.9 | –
16 | COc1cc(OC)c(NC(=O)c2nc(-c3ccncc3)no2)cc1Cl | -15.5 | –
17 | CC(Sc1oc(-c2ccco2)nc1S(=O)(=O)c1ccc(Br)cc1)c1ccccc1 (stereo not given) | -9.26 | –
18 | CCCCOC(=O)CSc1ncnc2sc3c(c12)CCC(C)C3 (stereo not given) | -2.39 | –
19 | CCOc1ccc(-c2cc3nc(C4CCN(C(=O)OC(C)(C)C)CC4)c(C(=O)Nc4cccc(CC)c4)cn3n2)cc1 | -2.51 | –
20 | CNS(=O)(=O)c1ccc2c(c1)[nH]c(=S)n2C | 1.96 | –

Row | SMILES | growth rescue [%] | Potency
21 | CCOC(=O)c1cnc2c(C)cc(Cl)cc2c1NCCc1ccc(OC)c(OC)c1 | -7.55 | –
22 | CCOC(=O)c1cc2c(=O)n3ccccc3nc2n(CCCOC)c1=NC(=O)C(C)Oc1ccccc1 (stereo not given) | -6.19 | –
23 | CCN(c1ncnc2c1cnn2-c1ccc(C)cc1)C1CCCCC1 | -13.3 | –
24 | CCn1c(CN2CCC(C)CC2)nc2cc(NC(=O)c3ccccc3[N+](=O)[O-])ccc21 | 0.862 | –
25 | COCCNC(=O)CSc1nc(-c2ccccc2)[nH]c1-c1ccc(C)cc1 | -13.5 | –
26 | O=C(Nc1cc(Cl)cc(Cl)c1)c1ccc2c(c1)N(Cc1cccc(Cl)c1)C(=O)c1ccccc1S2=O (stereo not given) | -1.8 | –
27 | O=C(CSc1ccc([N+](=O)[O-])cn1)Nc1ccc(N2CCOCC2)c(Cl)c1 | – | 22.4 µM (active)
28 | FC(F)(F)c1ccccc1Cc1c(-c2ccccc2)nc2c3ccccc3ccn12 | – | 12.6 µM (active)
29 | COc1cccc(NC(=O)CSC2=Nc3ccccc3C3=NC(CC(=O)NC4CCCCC4)C(=O)N23)c1 (stereo not given) | -14.8 | –
30 | N#Cc1ccc(-c2nc3c(Cl)cc(C(F)(F)F)cn3c2Cc2ccccc2C(F)(F)F)cc1 | 5.35 | –
31 | COc1ccc(-c2nn(CC(=O)NC3CCCC3)c3c2cnc2ccc(F)cc23)cc1 | -2.71 | –
32 | CCN1C(=O)[C@H]2[C@@H](c3ccc(C(F)(F)F)cc3)N[C@]3(CCCN(Cc4ccc(Br)cc4)C3=O)[C@H]2C1=O | 27.1 | –
33 | Cc1ccc2oc3c(c(=O)c2c1)C(c1ccc(O)cc1)N(Cc1ccc2c(c1)OCO2)C3=O (stereo not given) | 5.68 | –
34 | Cc1ccc(C(=O)N2CCc3cc(CNC(=O)c4ccc(Br)cc4)ccc32)cc1 | -7.59 | –
35 | COc1cc(C(=O)Nc2ccc(-n3c(C)nc4ccccc4c3=O)cc2)cc(OC)c1OC | -7.82 | –
36 | CCCc1nc2c3ccccc3ccn2c1Cc1ccccc1C(F)(F)F | -73.2 | –
37 | CCCCN(C)S(=O)(=O)c1ccc(C(=O)Nc2sc3c(c2C(N)=O)CC(C)(C)NC3(C)C)cc1 | -10.9 | –
38 | Cc1ccc(NC(=O)c2nc(S(=O)(=O)Cc3cccc(C)c3)ncc2Cl)cc1 | -33.4 | –
39 | CCCCNC(=O)C1CCCN(c2nnc(C)c3c(C)n(-c4ccc(Cl)cc4)nc23)C1 (stereo not given) | -17.8 | –
40 | Cc1ccc(N2CCN(C(=O)CCc3c(C)nc4c(c3C)c(=O)n(C)c(=O)n4C)CC2)c(C)c1 | -7.12 | –

Row | SMILES | growth rescue [%] | Potency
41 | CCCCn1c(=N)c(S(=O)(=O)c2ccccc2)cc2c(=O)n3cccc(C)c3nc21 | 0.43 | –
42 | Cn1c(=O)c2c(nc(Oc3ccc(C#N)cc3)n2Cc2ccc(Cl)cc2Cl)n(C)c1=O | -7.43 | –
43 | C#CCOc1ccc(C2CC(=O)Nc3c2c(C)nn3-c2nc(C)cc(C)n2)cc1 (stereo not given) | 2.23 | –
44 | COc1cccc(-c2cc(C(=O)Nc3ccc(C)cc3)[nH]n2)c1 | -6.21 | –
45 | COc1ccccc1N1CCN(C(=O)C2CCN(S(=O)(=O)c3c(C)noc3/C=C/c3ccc(C)cc3)CC2)CC1 | -1.97 | –
46 | COc1ccc2cc(CNc3ccc(OC)c(OC)c3)c(=O)n(CC(=O)Nc3ccccc3F)c2c1 | -11 | –
47 | COc1cc(C(=O)Nc2ccc(OCc3cc(=O)n4cc(C)sc4n3)cc2)cc(OC)c1OC | -12.8 | –
48 | CCCNC(=S)N1CCC(NC(=O)c2ccc(OC)cc2)CC1 | -10.6 | –
49 | COc1ccc(Cn2c(C(=O)O)c(CNCc3cccc(OC)c3)c3ccc(C)cc32)cc1 | -9.33 | –
50 | CC1CCCN(S(=O)(=O)c2ccc3[nH]c(=O)cc(C(=O)NCCc4ccc(Cl)cc4)c3c2)C1 (stereo not given) | -5.68 | –
51 | Cc1nn(C(C)C(=O)Nc2ccc(C(C)C)cc2)c(=O)c2c1sc1ccccc12 (stereo not given) | 17.1 | –
52 | CCS(=O)(=O)N1CCC(n2c(C)nc3cccnc32)CC1 | -4.75 | –
53 | CCOc1ccc(CNC(=O)c2ccc(CS(=O)c3ccccc3)o2)cc1 (stereo not given) | -8.75 | –
54 | COc1cccc(CNC(=O)Cn2ncn3c(cc4ccccc43)c2=O)c1 | -12.9 | –
55 | CCc1cccc(NC(=O)Cn2nc(CC)n3c(cc4cc(C)ccc43)c2=O)c1 | 2.28 | –
56 | Cc1nn(-c2ccc(F)cc2)c(-n2cccc2)c1C(=O)N1CCN(c2ccccc2)CC1 | -18.4 | –
57 | COc1ccccc1CN1CCC(CNC(=O)c2cnn(-c3ccccc3Cl)c2C2CCN(C(=O)OC(C)(C)C)CC2)CC1 | 12.1 | –
58 | CSc1nsc(SC)c1NC(=O)OC1CCCCC1 | – | 4.47 µM (active)
59 | CCOC(=O)c1nnn(CC(=O)NC(=O)Nc2ccccc2F)c1C(=O)OCC | -5.8 | –
60 | COc1ccc(-c2onc(C)c2C)cc1S(=O)(=O)NCc1cccs1 | -11.1 | –
